Consider eight molecules from publication PMC5540273 (PLoS ONE, 2017).

Some test systems named below: PLK2; PLK3; PLK4; PRKCD; PRKCE; PRKCH; PRKCI; PRKCQ; PRKD1; PRKD2; PRKD3; PRKG1; PRKG2; PRKX; PRP4; QSK; RAF1; RET.
What all share (conditions): concentration: 1 μM, replicates: in singlicate; n = 1
In a further assay the test system is T1, PRKR.
T1 construct: gene EIF2AK2

Another assay relates to T2, PYK2.
T2 construct: gene PTK2B
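Note: KINOMEscan kinase panel screen.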

As to `Cl.c1ccc(-c2ccc3c(Nc4ccc5[nH]ccc5c4)ccnc3c2)nc1` [GW440138], the “%Inh” value with PLK2 came out at 0%; in the assay on PLK3 it was 0%; in the assay on PLK4, 9%; in the assay on PRKCD, 0%; in the assay on PRKCE, 11%; in the assay with PRKCH, 12%. In addition, the “%Inh” value in the assay with PRKCI amounted to 0%; with PRKCQ, 0%; in the assay on PRKD1 it was 1%; in the assay on PRKD2 it was 2%; in the assay with PRKD3, 5%; in the assay on PRKG1, 0%. Further, the “%Inh” value in the assay on PRKG2 is 0%; with PRKR it was 0%; in the assay on PRKX, 3%; in the assay on PRP4 it was 77%; in the assay on PYK2, 0%; in the assay on QSK, 0%. Also, the “%Inh” value in the assay on RAF1 was found to be 40%; in the assay on RET, 96.9%.
On to `Cc1ccc(C(=O)Nc2ccc(Nc3ccnc4cc(-c5nccs5)ccc34)cc2O)cc1.Cl` [GW494702], for which the “%Inh” value in the assay with PLK2 stood at 0%; with PLK3, 0%; in the assay with PLK4, 98.4%; in the assay on PRKCD it was 0%; with PRKCE, 16%; in the assay on PRKCH it was 5%. Moreover, the “%Inh” value stood at 2% in the assay on PRKCI; 13% with PRKCQ; 0% with PRKD1; 2% in the assay on PRKD2; 0% in the assay on PRKD3; 0% in the assay with PRKG1. The “%Inh” value came to 0% in the assay with PRKG2; 0% in the assay with PRKR; 11% in the assay on PRKX; 46% in the assay on PRP4; 0% with PYK2; 0% in the assay on QSK. Further, the “%Inh” value in the assay with RAF1 is recorded as 19%; in the assay with RET, 59%.
As to `Cn1cc(-c2ccc3c(c2)CCN3C(=O)Cc2cccc(Cl)c2)c2c(N)ncnc21` [GSK2606590], the “%Inh” value with PLK2 was determined as 0%; with PLK3, 0%; in the assay on PLK4, 6%; in the assay with PRKCD, 15%; in the assay with PRKCE, 0%; in the assay with PRKCH it was 27%. Moreover, the “%Inh” value in the assay on PRKCI turned out to be 0%; with PRKCQ it was 10%; in the assay with PRKD1 it was 0%; with PRKD2 it was 0%; with PRKD3 it was 9%; in the assay with PRKG1, 14%. Further, the “%Inh” value in the assay on PRKG2 turned out to be 0%; with PRKR, 14%; in the assay on PRKX, 21%; with PRP4, 2%; in the assay with PYK2, 4%; in the assay with QSK, 23%. Further, the “%Inh” value in the assay with RAF1 was 1%; in the assay with RET, 27%.
Consider `Cl.c1ccc(-c2ccc3c(Nc4ccc5[nH]ncc5c4)ccnc3c2)nc1` [GW440137], for which the “%Inh” value turned out to be 0% with PLK2; 0% with PLK3; 7% in the assay with PLK4; 4% in the assay on PRKCD; 5% in the assay with PRKCE; 0% in the assay with PRKCH. The “%Inh” value is listed as 17% with PRKCI; 0% in the assay on PRKCQ; 3% in the assay with PRKD1; 12% with PRKD2; 17% in the assay with PRKD3; 0% in the assay with PRKG1. Also, the “%Inh” value is 0% in the assay with PRKG2; 0% with PRKR; 19% in the assay with PRKX; 66% in the assay with PRP4; 2% with PYK2; 6% with QSK. In addition, the “%Inh” value in the assay with RAF1 stood at 15%; with RET it was 76%.
As for `Cc1ccc(S(=O)(=O)Nc2ccc(Nc3nccc(Nc4cccc5[nH]ncc45)n3)cc2)cc1` [GSK581271], the “%Inh” value in the assay on PLK2 was 0%; with PLK3, 0%; with PLK4 it was 1%; in the assay on PRKCD, 0%; in the assay with PRKCE, 0%; in the assay on PRKCH, 0%. Also, the “%Inh” value in the assay with PRKCI was 7%; in the assay on PRKCQ, 0%; with PRKD1, 0%; in the assay with PRKD2, 0%; with PRKD3 it was 0%; in the assay with PRKG1, 0%. In addition, the “%Inh” value in the assay with PRKG2 is reported as 5%; in the assay with PRKR, 0%; in the assay with PRKX it was 6%; in the assay with PRP4, 53%; with PYK2, 12%; in the assay on QSK it was 6%. The “%Inh” value with RAF1 came out at 10%; in the assay with RET, 8%.
Turning to `Cc1ccc(C(=O)N2CC[C@@H](O)C2)cc1-n1c(C)cc(OCc2ccc(F)cc2F)c(Br)c1=O`, the “%Inh” value with PLK2, in the assay with PLK3, in the assay with PLK4, in the assay on PRKCD, in the assay with PRKCE and in the assay on PRKCH was 0% throughout. In addition, the “%Inh” value in the assay with PRKCI was determined as 2%; in the assay with PRKCQ, 0%; in the assay on PRKD1, 0%; in the assay with PRKD2, 0%; with PRKD3, 7%; in the assay on PRKG1 it was 6%. Also, the “%Inh” value in the assay with PRKG2 came out at 0%; with PRKR it was 0%; in the assay on PRKX it was 0%; in the assay with PRP4 it was 20%; in the assay with PYK2 it was 2%; with QSK it was 0%. The “%Inh” value is reported as 25% in the assay with RAF1 and 10% in the assay on RET.
Turning to `C[C@@H]1CC[C@@H](C(=O)Nc2ccccc2)CN1c1cc(-c2ccc3c(N)n[nH]c3c2)nc(N)n1` [GSK2286062], the “%Inh” value in the assay on PLK2 is 0%; with PLK3, 0%; with PLK4, 0%; in the assay on PRKCD, 9%; with PRKCE it was 6%; in the assay with PRKCH it was 14%. Moreover, the “%Inh” value with PRKCI is recorded as 15%; with PRKCQ, 0%; with PRKD1, 0%; with PRKD2 it was 23%; with PRKD3 it was 0%; with PRKG1 it was 0%. Besides, the “%Inh” value in the assay on PRKG2 came to 0%; in the assay with PRKR, 2%; in the assay on PRKX, 5%; in the assay with PRP4 it was 13%; with PYK2 it was 3%; in the assay on QSK it was 3%. Moreover, the “%Inh” value in the assay on RAF1 turned out to be 2%; with RET, 6%.
As to `COc1cccc(C2=C(Nc3ccc(Cl)c(C(=O)O)c3)C(=O)NC2=O)c1` [SB-390769], the “%Inh” value with PLK2 stood at 100%; in the assay with PLK3 it was 100%; with PLK4, 1%; in the assay on PRKCD, 0%; with PRKCE, 32%; in the assay on PRKCH, 25%. The “%Inh” value with PRKCI was 21%; with PRKCQ, 0%; in the assay on PRKD1, 0%; with PRKD2 it was 6%; with PRKD3 it was 0%; in the assay on PRKG1, 0%. In addition, the “%Inh” value in the assay on PRKG2 came to 41%; in the assay on PRKR, 9%; with PRKX, 0%; in the assay on PRP4, 31%; with PYK2, 0%; with QSK, 100%. Further, the results for the “%Inh” value with RAF1 and in the assay with RET were 14% and 11%, respectively.
